{
  "source": "PubChem BioAssay (EPA / NIEHS)",
  "key": {"[1]": {"biological_target": "human Esterase Plasma (ES), BCHE (gene 590) (UniProt P06276)", "sequence (P06276 whole entry, looked up)": "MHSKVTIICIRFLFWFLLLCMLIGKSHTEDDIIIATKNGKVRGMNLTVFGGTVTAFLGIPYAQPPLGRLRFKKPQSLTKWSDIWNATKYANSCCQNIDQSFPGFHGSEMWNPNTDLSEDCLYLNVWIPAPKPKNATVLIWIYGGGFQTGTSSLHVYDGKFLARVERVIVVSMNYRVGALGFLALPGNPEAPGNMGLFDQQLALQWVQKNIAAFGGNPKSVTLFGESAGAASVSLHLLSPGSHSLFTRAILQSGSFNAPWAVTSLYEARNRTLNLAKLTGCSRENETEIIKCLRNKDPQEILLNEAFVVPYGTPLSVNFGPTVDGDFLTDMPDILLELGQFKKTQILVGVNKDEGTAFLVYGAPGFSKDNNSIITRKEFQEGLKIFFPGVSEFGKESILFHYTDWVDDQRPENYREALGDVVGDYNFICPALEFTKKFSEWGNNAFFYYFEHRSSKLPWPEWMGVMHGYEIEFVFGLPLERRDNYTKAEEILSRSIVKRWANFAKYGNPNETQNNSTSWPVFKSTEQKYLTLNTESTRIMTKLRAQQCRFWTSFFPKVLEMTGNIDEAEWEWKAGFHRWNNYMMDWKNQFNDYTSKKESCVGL", "experiment": "NVS_ENZ_hES: NovaScreen (NVS) Enzymatic Assay for human Esterase Plasma (ES) (AID 2283157)", "outline": "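Primary single-concentration screen at 25 uM in duplicate, then concentration-response to a 50 uM top dose. Human plasma esterase activity detected colorimetrically after 0.25 h incubation, with DMSO as baseline.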"}, "[2]": {"biological_target": "human Ephrin type-B Receptor 1 (EphB1), EPHB1 (gene 2047) (UniProt P54762)", "sequence (P54762 whole entry, looked up)": "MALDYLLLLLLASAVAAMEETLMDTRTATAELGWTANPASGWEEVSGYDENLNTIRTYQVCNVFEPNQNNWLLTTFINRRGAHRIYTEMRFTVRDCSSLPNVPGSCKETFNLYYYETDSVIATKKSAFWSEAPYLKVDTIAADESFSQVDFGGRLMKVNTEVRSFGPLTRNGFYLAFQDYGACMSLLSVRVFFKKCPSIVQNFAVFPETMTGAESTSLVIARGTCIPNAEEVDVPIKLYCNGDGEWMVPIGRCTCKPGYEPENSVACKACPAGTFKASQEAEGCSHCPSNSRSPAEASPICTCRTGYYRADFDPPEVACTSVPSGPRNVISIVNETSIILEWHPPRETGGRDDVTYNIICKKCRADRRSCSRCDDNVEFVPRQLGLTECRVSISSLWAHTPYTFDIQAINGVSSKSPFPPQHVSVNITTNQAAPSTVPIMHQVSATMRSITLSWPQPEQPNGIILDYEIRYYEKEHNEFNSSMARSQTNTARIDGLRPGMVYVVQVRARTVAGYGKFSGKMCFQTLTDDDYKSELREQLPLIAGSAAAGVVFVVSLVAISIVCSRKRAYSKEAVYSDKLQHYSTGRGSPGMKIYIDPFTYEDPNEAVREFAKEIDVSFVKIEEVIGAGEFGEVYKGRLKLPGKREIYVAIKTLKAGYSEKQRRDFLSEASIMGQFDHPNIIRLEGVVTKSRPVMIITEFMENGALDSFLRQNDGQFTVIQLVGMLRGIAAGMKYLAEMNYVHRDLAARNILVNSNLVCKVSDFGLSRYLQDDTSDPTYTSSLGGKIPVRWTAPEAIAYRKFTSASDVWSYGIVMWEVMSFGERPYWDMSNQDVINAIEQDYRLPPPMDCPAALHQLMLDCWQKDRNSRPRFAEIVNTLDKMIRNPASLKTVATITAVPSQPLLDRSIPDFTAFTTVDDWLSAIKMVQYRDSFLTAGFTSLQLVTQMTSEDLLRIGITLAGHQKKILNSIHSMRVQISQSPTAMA", "experiment": "NVS_ENZ_hEphB1: NovaScreen (NVS) Enzymatic Assay for human Ephrin type-B Receptor 1 (EphB1) (AID 2283154)", "outline": "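Recombinant EphB1 activity read by fluorescence after mobility-shift separation of product from substrate, 1 h post-dosing. Compounds screened in duplicate at 25 uM; inhibition scored as signal loss relative to DMSO.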"}, "[3]": {"biological_target": "human Elastase, ELANE (gene 1991) (UniProt P08246)", "sequence (P08246 whole entry, looked up)": "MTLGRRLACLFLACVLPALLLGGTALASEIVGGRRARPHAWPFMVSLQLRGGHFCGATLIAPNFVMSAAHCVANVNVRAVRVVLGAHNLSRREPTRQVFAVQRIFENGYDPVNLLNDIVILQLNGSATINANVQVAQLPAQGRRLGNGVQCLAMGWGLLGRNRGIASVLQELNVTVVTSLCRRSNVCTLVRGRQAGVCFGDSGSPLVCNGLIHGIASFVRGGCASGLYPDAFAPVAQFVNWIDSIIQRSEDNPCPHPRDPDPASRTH", "experiment": "NVS_ENZ_hElastase: NovaScreen (NVS) Enzymatic Assay for human Elastase (AID 2283153)", "outline": "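Concentration-response to 50 uM max, run singly for chemicals passing a threshold (e.g., 30% inhibition) in a duplicate 25 uM single-point screen. Neutrophil-derived human elastase, absorbance read-out of enzyme activity at 1.5 h; DMSO baseline.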"}, "[4]": {"biological_target": "human Dual Specificity Protein Phosphatase 3 (DUSP3), DUSP3 (gene 1845) (UniProt P51452)", "sequence (P51452 whole entry, looked up)": "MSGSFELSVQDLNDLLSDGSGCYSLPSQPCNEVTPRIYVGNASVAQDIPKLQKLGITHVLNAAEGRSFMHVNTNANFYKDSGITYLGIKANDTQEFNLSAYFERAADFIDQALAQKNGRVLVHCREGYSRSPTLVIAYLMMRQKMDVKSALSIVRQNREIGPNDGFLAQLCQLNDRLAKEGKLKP", "experiment": "NVS_ENZ_hDUSP3: NovaScreen (NVS) Enzymatic Assay for human Dual Specificity Protein Phosphatase 3 (DUSP3) (AID 2283152)", "outline": "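Cell-free fluorescence-intensity enzyme activity assay with recombinant protein and substrate; loss of signal fitted relative to DMSO baseline. Primary screen in duplicate at 25 uM, actives then run in concentration series; measured 0 h after dosing.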"}, "[5]": {"biological_target": "human Ephrin type-B Receptor 2 (EphB2), EPHB2 (gene 2048) (UniProt P29323)", "sequence (P29323 whole entry, looked up)": "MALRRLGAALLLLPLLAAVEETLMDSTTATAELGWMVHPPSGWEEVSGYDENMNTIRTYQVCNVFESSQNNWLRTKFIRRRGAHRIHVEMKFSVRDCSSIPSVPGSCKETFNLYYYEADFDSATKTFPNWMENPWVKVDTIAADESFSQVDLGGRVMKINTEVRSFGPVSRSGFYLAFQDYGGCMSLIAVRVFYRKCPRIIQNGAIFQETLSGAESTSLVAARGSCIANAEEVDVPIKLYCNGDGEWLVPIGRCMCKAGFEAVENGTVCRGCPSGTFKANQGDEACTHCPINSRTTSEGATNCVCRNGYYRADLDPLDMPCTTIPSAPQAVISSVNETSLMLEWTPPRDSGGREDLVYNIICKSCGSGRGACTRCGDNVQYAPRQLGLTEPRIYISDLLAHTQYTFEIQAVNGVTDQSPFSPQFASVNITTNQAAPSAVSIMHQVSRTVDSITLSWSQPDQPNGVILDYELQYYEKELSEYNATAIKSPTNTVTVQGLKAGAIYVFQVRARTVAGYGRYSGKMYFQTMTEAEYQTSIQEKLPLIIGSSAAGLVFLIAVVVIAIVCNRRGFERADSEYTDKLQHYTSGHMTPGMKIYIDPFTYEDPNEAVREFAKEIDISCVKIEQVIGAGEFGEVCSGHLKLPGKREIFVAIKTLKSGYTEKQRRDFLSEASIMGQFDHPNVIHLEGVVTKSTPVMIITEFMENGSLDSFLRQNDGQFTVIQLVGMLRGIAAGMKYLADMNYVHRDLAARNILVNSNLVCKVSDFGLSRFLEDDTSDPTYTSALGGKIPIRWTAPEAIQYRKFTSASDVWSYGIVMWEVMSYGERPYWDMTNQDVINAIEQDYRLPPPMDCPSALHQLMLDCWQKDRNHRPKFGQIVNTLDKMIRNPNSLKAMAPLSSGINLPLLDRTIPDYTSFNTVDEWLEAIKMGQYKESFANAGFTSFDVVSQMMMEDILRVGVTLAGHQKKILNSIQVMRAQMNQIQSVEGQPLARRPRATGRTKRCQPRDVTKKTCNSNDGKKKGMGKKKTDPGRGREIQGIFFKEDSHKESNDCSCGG", "experiment": "NVS_ENZ_hEphB2: NovaScreen (NVS) Enzymatic Assay for human Ephrin type-B Receptor 2 (EphB2) (AID 2283156)", "outline": "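Compounds were first tested in duplicate at 25 uM, with hits rerun singly in concentration series up to 50 uM. Enzyme activity on fluorescent substrate was read at 1 h by mobility-shift separation, scored as signal loss relative to DMSO.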"}, "[6]": {"biological_target": "human Colony Stimulating Factor 1 Receptor (CSF1R), CSF1R (gene 1436) (UniProt P07333)", "sequence (P07333 whole entry, looked up)": "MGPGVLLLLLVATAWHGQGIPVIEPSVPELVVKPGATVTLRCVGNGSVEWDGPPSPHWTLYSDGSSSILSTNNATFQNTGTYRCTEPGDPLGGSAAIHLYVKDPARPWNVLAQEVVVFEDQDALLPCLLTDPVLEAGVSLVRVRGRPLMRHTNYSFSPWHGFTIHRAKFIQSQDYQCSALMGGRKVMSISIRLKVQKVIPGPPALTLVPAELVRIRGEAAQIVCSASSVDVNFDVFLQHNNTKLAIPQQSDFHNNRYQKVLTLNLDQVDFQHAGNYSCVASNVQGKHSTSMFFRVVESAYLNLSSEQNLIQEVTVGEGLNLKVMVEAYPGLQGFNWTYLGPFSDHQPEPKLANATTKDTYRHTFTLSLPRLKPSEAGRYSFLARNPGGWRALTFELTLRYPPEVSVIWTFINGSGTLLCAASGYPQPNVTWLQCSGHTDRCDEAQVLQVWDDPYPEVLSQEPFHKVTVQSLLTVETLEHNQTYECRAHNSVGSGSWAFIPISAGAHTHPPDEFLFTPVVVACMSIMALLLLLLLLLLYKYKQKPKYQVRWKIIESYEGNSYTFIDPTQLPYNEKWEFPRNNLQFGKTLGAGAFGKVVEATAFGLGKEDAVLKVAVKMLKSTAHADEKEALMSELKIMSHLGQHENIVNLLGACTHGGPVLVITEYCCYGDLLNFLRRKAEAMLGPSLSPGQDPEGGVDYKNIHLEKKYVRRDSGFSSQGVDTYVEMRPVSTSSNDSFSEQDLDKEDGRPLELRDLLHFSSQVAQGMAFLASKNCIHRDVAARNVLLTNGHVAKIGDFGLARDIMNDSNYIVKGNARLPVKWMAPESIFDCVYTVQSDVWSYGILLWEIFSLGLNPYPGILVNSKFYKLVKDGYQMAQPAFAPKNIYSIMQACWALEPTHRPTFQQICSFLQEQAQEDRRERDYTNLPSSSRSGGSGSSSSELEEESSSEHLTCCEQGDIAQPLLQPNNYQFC", "experiment": "NVS_ENZ_hCSF1R: NovaScreen (NVS) Enzymatic Assay for human Colony Stimulating Factor 1 Receptor (CSF1R) (AID 2283150)", "description": "NVS_ENZ_hCSF1R is a biochemical, single-readout assay that uses extracted gene-proteins in a cell-free assay. Measurements were taken 1 hour after chemical dosing in a 384-well plate.NVS_ENZ_hCSF1R is one of one assay component(s) measured or calculated from the NVS_ENZ_hCSF1R assay. It is designed to make measurements of enzyme activity, a form of enzyme reporter, as detected with fluorescence intensity signals by Fluorescence and electrophoretic mobility shift technology.Data from the assay component NVS_ENZ_hCSF1R was analyzed into 1 assay endpoint. This assay endpoint, NVS_ENZ_hCSF1R, was analyzed in the positive analysis fitting direction relative to DMSO as the negative control and baseline of activity. Using a type of enzyme reporter, loss-of-signal activity can be used to understand changes in the enzymatic activity as they relate to the gene CSF1R. Furthermore, this assay endpoint can be referred to as a primary readout, because this assay has produced multiple assay endpoints where this one serves a enzymatic activity function. To generalize the intended target to other relatable targets, this assay endpoint is annotated to the kinase intended target family, where the subfamily is receptor tyrosine kinase. […]"}, "[7]": {"biological_target": "human Ephrin type-A Receptor 2 (EphA2), EPHA2 (gene 1969) (UniProt P29317)", "experiment": "NVS_ENZ_hEphA2: NovaScreen (NVS) Enzymatic Assay for human Ephrin type-A Receptor 2 (EphA2) (AID 2283155)", "outline": "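Enzyme activity of recombinant EphA2 read by fluorescence after mobility-shift separation, 1 h after dosing. Chemicals first tested at 25 uM (duplicate); those passing threshold run as concentration series, top 50 uM, single replicate, relative to DMSO.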"}, "[8]": {"biological_target": "human Ephrin type-A Receptor 1 (EphA1), EPHA1 (gene 2041) (UniProt P21709)", "sequence (P21709 whole entry, looked up)": "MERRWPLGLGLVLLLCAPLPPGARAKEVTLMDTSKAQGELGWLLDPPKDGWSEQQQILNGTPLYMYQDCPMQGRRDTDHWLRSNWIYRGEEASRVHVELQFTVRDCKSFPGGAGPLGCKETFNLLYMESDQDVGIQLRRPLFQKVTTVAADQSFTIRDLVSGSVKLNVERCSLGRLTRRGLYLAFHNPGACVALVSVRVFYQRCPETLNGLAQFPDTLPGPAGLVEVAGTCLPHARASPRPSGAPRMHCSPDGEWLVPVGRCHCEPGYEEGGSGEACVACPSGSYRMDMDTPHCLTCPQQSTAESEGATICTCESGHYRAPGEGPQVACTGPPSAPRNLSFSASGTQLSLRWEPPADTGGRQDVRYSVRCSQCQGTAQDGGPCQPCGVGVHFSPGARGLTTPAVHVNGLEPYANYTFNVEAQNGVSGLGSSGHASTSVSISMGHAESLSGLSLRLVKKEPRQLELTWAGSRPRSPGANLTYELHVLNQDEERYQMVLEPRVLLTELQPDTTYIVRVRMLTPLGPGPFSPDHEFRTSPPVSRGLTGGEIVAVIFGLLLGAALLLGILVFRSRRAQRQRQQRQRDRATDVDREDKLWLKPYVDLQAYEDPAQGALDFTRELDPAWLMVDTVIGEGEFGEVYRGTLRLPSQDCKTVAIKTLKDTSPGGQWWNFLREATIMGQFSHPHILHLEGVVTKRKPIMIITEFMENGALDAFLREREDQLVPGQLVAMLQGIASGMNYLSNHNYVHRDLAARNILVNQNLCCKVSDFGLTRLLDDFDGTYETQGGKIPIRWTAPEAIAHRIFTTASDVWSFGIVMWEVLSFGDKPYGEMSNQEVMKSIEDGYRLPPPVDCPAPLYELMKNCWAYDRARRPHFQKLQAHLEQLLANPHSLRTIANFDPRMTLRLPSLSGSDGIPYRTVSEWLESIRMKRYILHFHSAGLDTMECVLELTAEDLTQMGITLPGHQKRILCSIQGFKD", "experiment": "NVS_ENZ_hEphA1: NovaScreen (NVS) Enzymatic Assay for human Ephrin type-A Receptor 1 (EphA1) (AID 2283158)", "outline": "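Fluorescent substrate conversion, resolved by mobility-shift separation, measured 1 hour post-dosing using recombinant enzyme; signal loss relative to DMSO baseline. Single-concentration duplicates at 25 uM preceded singleton concentration series topping at 50 uM.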"}},
  "note": "Records with an inconclusive call do not appear. The source made the active and inactive calls. Rule for the calls: active = hit-call score of the fitted dose curve at least 0.9, where 1 is the maximum; inconclusive = response in the unintended direction; inactive = score below 0.9.",
  "data": [
    {"molecule": "O=C(O)c1c(Cl)ccc2cc(Cl)cnc12", "values": [
      {"measurement": "AC50", "setting": "[1]", "result": "8.48 µM (active)"}
    ]},
    {"molecule": "CN=C=S", "values": [
      {"measurement": "outcome", "setting": "[2]", "result": "inactive"}
    ]},
    {"molecule": "CC1(C)CCC(=Cc2ccc(Cl)cc2)C1(O)Cn1cncn1", "note": "(stereo unspecified)", "values": [
      {"measurement": "outcome", "setting": "[1]", "result": "inactive"}
    ]},
    {"molecule": "CCOc1cc(C(C)(C)C)ccc1C1COC(c2c(F)cccc2F)=N1", "note": "(stereo unspecified)", "values": [
      {"measurement": "AC50", "setting": "[3]", "result": "40.9 µM (active)"}
    ]},
    {"molecule": "Cn1c(-c2ccccc2)cc(-c2ccccc2)[n+]1C", "values": [
      {"measurement": "AC50", "setting": "[1]", "result": "4.69 µM (active)"}
    ]},
    {"molecule": "OC(c1ccc(Cl)cc1)(c1ccc(Cl)cc1)C(Cl)(Cl)Cl", "values": [
      {"measurement": "outcome", "setting": "[3]", "result": "inactive"}
    ]},
    {"molecule": "COC(=O)N(C(=O)N1CO[C@@]2(C(=O)OC)Cc3cc(Cl)ccc3C2=N1)c1ccc(OC(F)(F)F)cc1", "values": [
      {"measurement": "outcome", "setting": "[4]", "result": "inactive"},
      {"measurement": "outcome", "setting": "[2]", "result": "inactive"},
      {"measurement": "outcome", "setting": "[5]", "result": "inactive"}
    ]},
    {"molecule": "CCN(CC)C(=O)C(C)Oc1cccc2ccccc12", "note": "(stereo unspecified)", "values": [
      {"measurement": "outcome", "setting": "[6]", "result": "inactive"},
      {"measurement": "AC50", "setting": "[1]", "result": "16.7 µM (active)"}
    ]},
    {"molecule": "COP(=O)(OC)O/C(C)=C/C(=O)N(C)C", "values": [
      {"measurement": "AC50", "setting": "[1]", "result": "17.4 µM (active)"}
    ]},
    {"molecule": "CC(C)NC(=O)N1CC(=O)N(c2cc(Cl)cc(Cl)c2)C1=O", "values": [
      {"measurement": "outcome", "setting": "[7]", "result": "inactive"}
    ]},
    {"molecule": "CNC(=O)N(C)c1nnc(C(C)(C)C)s1", "values": [
      {"measurement": "outcome", "setting": "[2]", "result": "inactive"}
    ]},
    {"molecule": "CCOP(=O)(OCC)Oc1nc(Cl)c(Cl)cc1Cl", "values": [
      {"measurement": "AC50", "setting": "[3]", "result": "14.4 µM (active)"},
      {"measurement": "outcome", "setting": "[2]", "result": "inactive"},
      {"measurement": "AC50", "setting": "[1]", "result": "0.00463 µM (active)"}
    ]},
    {"molecule": "CCCC(=NOCC)C1=C(O)CC(CC(C)SCC)CC1=O", "note": "(stereo unspecified)", "values": [
      {"measurement": "outcome", "setting": "[4]", "result": "inactive"}
    ]},
    {"molecule": "CC1(C)C(C(=O)OC(C#N)c2cccc(Oc3ccccc3)c2)C1(C)C", "note": "(stereo unspecified)", "values": [
      {"measurement": "outcome", "setting": "[3]", "result": "inactive"},
      {"measurement": "outcome", "setting": "[2]", "result": "inactive"}
    ]},
    {"molecule": "Cc1c(COC(=O)[C@@H]2[C@H](/C=C(\\Cl)C(F)(F)F)C2(C)C)cccc1-c1ccccc1", "values": [
      {"measurement": "outcome", "setting": "[3]", "result": "inactive"},
      {"measurement": "outcome", "setting": "[2]", "result": "inactive"}
    ]},
    {"molecule": "N#Cc1c[nH]cc1-c1cccc2c1OC(F)(F)O2", "values": [
      {"measurement": "outcome", "setting": "[8]", "result": "inactive"}
    ]},
    {"molecule": "CCOP(=S)(OCC)Oc1nc(Cl)n(C(C)C)n1", "values": [
      {"measurement": "outcome", "setting": "[3]", "result": "inactive"},
      {"measurement": "AC50", "setting": "[1]", "result": "4.75 µM (active)"}
    ]},
    {"molecule": "C=CCOC(=O)C(C)(C)OC(=O)c1cc(-n2c(=O)cc(C(F)(F)F)n(C)c2=O)ccc1Cl", "values": [
      {"measurement": "outcome", "setting": "[2]", "result": "inactive"}
    ]}
  ]
}
